According to PubChem BioAssay:
Activity calls are given as the source filed them.

Experiments:
[1] = test system: Plasmodium falciparum Sir2 (PF13_0152, Sir2A); experiment: Plasmodium falciparum Sir2A binding compounds – biochemical, small-molecule microarray, 635 nm fluorescence, primary screen (AID 1098); details: fluorescence 635 nm, higher = more signal;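 further: score merges spot fluorescence intensity with its signal-to-noise ratio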
[2] = probe aDKK1 binding to arrayed compounds – biochemical, biotinylated probe, 635/667 nm fluorescence, primary screen (AID 1099); details: small-molecule microarray, higher = more signal;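 further: score merges 667nm spot fluorescence with signal to noise across triplicate slides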
[3] = probe aCHRDL2 binding to arrayed compounds – biochemical, biotinylated probe, 635/667 nm fluorescence, primary screen (AID 1100); details: small-molecule microarray, higher = more signal
[4] = change in splice reporter luminescence, either direction, cell-based, HEK293, spliceosome inhibition project, primary screen (AID 1101); details: HEK293 splicing luciferase reporter, 24 h, higher = more signal, called active from +8 up or from −8 down;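 further: HEK293 cells carrying a splicing-competent luciferase reporter gene; test concentration not given here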
[5] = target: Fibroblast growth factor 10 (Homo sapiens) (UniProt O15520); experiment: compounds binding fibroblast growth factor 10 – biochemical, small-molecule microarray, 635 nm fluorescence, primary screen (AID 1102); details: FGF10 binding, fluorescence 635 nm, higher = more signal
Chain of Fibroblast growth factor 10 (Homo sapiens) (O15520 whole entry, looked up): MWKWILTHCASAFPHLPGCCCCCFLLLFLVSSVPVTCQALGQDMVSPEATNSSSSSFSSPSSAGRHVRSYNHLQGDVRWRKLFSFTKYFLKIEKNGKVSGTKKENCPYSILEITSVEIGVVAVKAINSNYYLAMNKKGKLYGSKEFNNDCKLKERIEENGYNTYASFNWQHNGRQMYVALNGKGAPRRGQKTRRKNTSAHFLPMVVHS

[6] = test system: glycogen synthase kinase-3 (GSK3A per assay name; protocol says GSK3B); experiment: compounds binding glycogen synthase kinase-3 – biochemical, small-molecule microarray, 635 nm fluorescence, GSK3A, primary screen (AID 1103); details: fluorescence 635 nm, higher = more signal; further: the record names both GSK3A and GSK3B
[7] = target: Epidermal growth factor receptor (Homo sapiens) (UniProt P00533); experiment: compounds binding epidermal growth factor receptor – biochemical, small-molecule microarray, 635 nm fluorescence, primary screen (AID 1104); details: EGFR binding, higher = more signal;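 further: score merges 667 nm emission intensity with spot signal to noise over triplicate slides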
Chain of Epidermal growth factor receptor (Homo sapiens) (P00533 whole entry, looked up): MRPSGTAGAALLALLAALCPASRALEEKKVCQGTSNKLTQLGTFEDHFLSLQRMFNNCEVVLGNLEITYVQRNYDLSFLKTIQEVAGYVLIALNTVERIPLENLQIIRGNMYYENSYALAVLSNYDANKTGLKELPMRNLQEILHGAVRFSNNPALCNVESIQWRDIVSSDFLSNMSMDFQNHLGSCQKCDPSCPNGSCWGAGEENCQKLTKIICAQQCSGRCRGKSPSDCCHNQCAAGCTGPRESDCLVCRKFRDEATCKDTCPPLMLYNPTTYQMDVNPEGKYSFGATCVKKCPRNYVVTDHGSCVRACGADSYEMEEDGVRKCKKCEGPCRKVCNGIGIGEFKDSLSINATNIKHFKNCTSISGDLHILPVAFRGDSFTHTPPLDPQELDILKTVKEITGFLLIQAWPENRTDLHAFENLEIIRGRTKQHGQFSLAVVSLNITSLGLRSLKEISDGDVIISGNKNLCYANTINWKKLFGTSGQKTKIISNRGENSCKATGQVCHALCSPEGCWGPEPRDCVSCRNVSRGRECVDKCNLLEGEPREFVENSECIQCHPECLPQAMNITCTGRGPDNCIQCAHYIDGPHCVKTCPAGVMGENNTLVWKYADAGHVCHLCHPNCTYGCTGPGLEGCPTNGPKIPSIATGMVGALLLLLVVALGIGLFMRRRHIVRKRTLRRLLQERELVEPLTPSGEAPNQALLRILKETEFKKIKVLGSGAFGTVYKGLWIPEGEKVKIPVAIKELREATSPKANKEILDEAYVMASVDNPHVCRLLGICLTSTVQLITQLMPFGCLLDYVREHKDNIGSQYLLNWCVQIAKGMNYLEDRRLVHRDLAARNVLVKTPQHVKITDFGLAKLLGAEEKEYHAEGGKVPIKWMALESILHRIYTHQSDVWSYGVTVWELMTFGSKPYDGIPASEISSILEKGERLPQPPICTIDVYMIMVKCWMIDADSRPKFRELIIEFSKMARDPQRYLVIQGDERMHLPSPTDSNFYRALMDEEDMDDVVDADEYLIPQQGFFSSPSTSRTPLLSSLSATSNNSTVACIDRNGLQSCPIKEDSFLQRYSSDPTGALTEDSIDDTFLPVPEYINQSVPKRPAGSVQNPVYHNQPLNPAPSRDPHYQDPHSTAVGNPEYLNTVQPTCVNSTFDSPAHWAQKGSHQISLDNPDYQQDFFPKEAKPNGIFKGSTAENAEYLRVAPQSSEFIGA

[8] = target: Follistatin-related protein 3 (Homo sapiens) (UniProt O95633); experiment: compounds binding follistatin-related protein 3 – biochemical, small-molecule microarray, 635 nm fluorescence, primary screen (AID 1105); details: FSTL3 binding, higher = more signal;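 further: score merges emission near 667 nm and signal to noise per printed spot across three slides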
Chain of Follistatin-related protein 3 (Homo sapiens) (O95633 whole entry, looked up): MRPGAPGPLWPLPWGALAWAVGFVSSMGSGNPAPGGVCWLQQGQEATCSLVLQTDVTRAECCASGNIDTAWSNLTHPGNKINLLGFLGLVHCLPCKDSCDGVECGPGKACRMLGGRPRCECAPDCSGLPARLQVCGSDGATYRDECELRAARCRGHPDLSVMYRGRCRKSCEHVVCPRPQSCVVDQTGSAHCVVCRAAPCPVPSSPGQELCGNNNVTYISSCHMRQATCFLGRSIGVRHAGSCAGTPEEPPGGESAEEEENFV

[9] = target: Dickkopf-related protein 1 (Homo sapiens) (UniProt O94907); experiment: small molecules binding DKK1 protein – biochemical, small-molecule microarray, 635 nm fluorescence scan, primary screen (AID 1106); details: higher = more signal;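 further: score merges emission near 667 nm with signal to noise over three replicate slides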
Chain of Dickkopf-related protein 1 (Homo sapiens) (O94907 whole entry, looked up): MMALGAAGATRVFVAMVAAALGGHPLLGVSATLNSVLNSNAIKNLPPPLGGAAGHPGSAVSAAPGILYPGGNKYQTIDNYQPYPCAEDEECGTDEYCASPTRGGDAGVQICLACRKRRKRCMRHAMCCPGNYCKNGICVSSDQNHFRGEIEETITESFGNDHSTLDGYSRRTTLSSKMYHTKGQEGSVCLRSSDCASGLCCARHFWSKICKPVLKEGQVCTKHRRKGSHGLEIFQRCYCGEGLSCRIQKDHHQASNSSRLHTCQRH

[10] = test system: Inhibin beta A chain (activin A); experiment: small molecules binding activin A – biochemical, small-molecule microarray, 635 nm fluorescence scan, primary screen (AID 1107); details: INHBA, higher = more signal;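 further: mouse activin A protein probed at 4.33 µg/mL on printed slides; score merges bound-protein fluorescence near 667 nm with spot signal-to-noise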
[11] = test system: Human papillomavirus type 1a protein E7 (residues 44-93); experiment: small molecules binding HPV E7 44-93 – biochemical, small-molecule microarray, residues 44-93, 635 nm fluorescence, primary screen (AID 1108); details: fluorescence 635 nm, higher = more signal;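 further: E7 fragment applied at 1 µg/mL in TBST for 1 h at 4 C; score combines spot fluorescence with its signal to noise ratio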
[12] = hepatitis C replication reporter changes, two-sided – Huh7 cells, luciferase reporter, HCV replication inhibitor project, primary screen (AID 1109); details: Huh7 HCV replicon luciferase reporter, 48 h; higher = more signal;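 further: huh7 hepatoma cells harbouring a luciferase neomycin HCV replicon reporter; luciferase luminescence as measure of HCV replicon replication; test concentration not given here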
[13] = target: Left-right determination factor 2 (Homo sapiens) (UniProt O00292); experiment: small molecules binding LEFTY2 protein – biochemical, small-molecule microarray, 635 nm fluorescence scan, primary screen (AID 1110); details: higher = more signal
Chain of Left-right determination factor 2 (Homo sapiens) (O00292 whole entry, looked up): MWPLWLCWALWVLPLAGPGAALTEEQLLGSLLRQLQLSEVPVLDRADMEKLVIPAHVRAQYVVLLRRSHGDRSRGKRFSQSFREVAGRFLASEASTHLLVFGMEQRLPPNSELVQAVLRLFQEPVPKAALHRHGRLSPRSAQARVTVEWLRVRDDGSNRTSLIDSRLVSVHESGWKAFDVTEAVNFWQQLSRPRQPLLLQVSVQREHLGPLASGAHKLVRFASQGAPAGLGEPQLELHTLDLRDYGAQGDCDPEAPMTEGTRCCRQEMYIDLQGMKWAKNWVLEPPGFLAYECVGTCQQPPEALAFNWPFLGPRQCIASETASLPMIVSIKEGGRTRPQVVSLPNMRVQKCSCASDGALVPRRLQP

[14] = target: Calmodulin-1 (Homo sapiens) (UniProt P0DP23); experiment: small molecules binding calmodulin-1 with EGTA – biochemical, small-molecule microarray, Cy5-labelled CALM1, profiling panel (AID 1111); details: Cy5-CALM1 binding fluorescence, higher = more signal;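 further: labelled calmodulin applied in Tris saline Tween buffer holding calcium plus EGTA and DTT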
[15] = target: Calmodulin-1 (Homo sapiens) (UniProt P0DP23); experiment: small molecules binding Ca-loaded calmodulin-1 – biochemical, small-molecule microarray, Cy5-labelled CALM1, plus calcium, artefact control for SMM control-protein annotation, profiling panel (AID 1112); details: Cy5-CALM1 binding fluorescence, higher = more signal;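 further: score merges spot fluorescence with signal to noise from triplicate slides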
[16] = probe aWnt5a binding to arrayed compounds – biochemical, biotinylated probe, 635/667 nm fluorescence, primary screen (AID 1113); details: small-molecule microarray, higher = more signal;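 further: score merges 667 nm fluorescence intensity with signal-to-noise per printed feature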
[17] = probe aShh binding to arrayed compounds – biochemical, biotinylated probe, 635/667 nm fluorescence, primary screen (AID 1114); details: small-molecule microarray, higher = more signal;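 further: probe is biotin-labelled aShh protein from a stem cell growth factor screen; measures binding of labelled protein to compounds printed on the slide; score merges feature fluorescence at 667 nm with signal-to-noise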
[18] = probe aNog binding to arrayed compounds – biochemical, biotinylated probe, 635/667 nm fluorescence, primary screen (AID 1115); details: small-molecule microarray, higher = more signal;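 further: probe is biotinylated aNog protein used at 0.15 µg/mL for 1 h at 4 C; z-score combines 667 nm fluorescence of each spot with its signal to noise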
[19] = target: Torsin-1A-interacting protein 1 (Homo sapiens) (UniProt Q5JTV8); experiment: compound microarray binding of lysate hLAP1 – cell lysate, small-molecule microarray, COS7 lysate, 635/667 nm fluorescence, primary screen (AID 1116); details: 635 nm fluorescence, higher = more signal
Chain of Torsin-1A-interacting protein 1 (Homo sapiens) (Q5JTV8 whole entry, looked up): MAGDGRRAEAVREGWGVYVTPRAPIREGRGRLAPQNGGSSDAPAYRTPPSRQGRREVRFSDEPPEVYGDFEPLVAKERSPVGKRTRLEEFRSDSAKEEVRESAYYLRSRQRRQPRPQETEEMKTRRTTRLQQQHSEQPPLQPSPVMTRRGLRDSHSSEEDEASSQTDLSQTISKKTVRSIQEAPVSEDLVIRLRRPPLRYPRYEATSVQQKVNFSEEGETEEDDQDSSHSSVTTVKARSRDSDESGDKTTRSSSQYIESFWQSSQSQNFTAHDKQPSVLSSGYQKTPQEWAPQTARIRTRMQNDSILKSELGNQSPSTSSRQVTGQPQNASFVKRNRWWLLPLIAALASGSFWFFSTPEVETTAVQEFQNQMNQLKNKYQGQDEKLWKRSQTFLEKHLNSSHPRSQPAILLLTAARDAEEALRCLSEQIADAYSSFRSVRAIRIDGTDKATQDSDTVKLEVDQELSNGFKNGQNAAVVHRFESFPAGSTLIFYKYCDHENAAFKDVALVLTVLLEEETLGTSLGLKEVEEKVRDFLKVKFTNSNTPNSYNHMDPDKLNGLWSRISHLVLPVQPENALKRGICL

[20] = target: Alpha-bungarotoxin (Bungarus multicinctus) (UniProt P60615); experiment: compounds binding labelled alpha-BTX control protein – biochemical, small-molecule microarray, Alexa647 label, 635/667 nm fluorescence, artefact control for SMM control protein annotation, profiling panel (AID 1117); details: alpha-BTX-A647 binding fluorescence, higher = more signal
Chain of Alpha-bungarotoxin (Bungarus multicinctus) (P60615 whole entry, looked up): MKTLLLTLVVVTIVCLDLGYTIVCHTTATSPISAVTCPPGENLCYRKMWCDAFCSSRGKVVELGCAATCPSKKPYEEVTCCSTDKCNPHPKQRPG

Structure (SMILES) | composite z-score [1] | composite z-score [2] | composite z-score [3] | z-score [4] | composite z-score [5] | composite z-score [6] | composite z-score [7] | composite z-score [8] | composite z-score [9] | composite z-score [10] | composite z-score [11] | z-score [12] | composite z-score [13] | composite z-score [14] | composite z-score [15] | composite z-score [16] | composite z-score [17] | composite z-score [18] | composite z-score [19] | composite z-score [20]
CC(C)C[C@@H]1NC(=O)[C@@]23C(=O)N[C@@H](Cc4ccccc4)C2[C@H](C)[C@@]2(C)O[C@H]2C3/C=C/C/C=C\CNC(=O)[C@H](Cc2ccccc2)NC1=O (stereo not given in full) | 0.608 | -0.117 | -0.417 | -0.639 (inactive) | 0.286 | 0.151 | 0.137 | 0.315 | 0.335 | 1.49 | -1.3 | -2.08 | 0.534 | -0.388 | -0.485 | -0.152 | -0.2 | -0.194 | 0.569 | 0.792
Cc1ccc(N2C(=O)c3ccccc3[C@](C)(C(=O)NC3CC3)[C@@H]2c2ccc(CO)cc2)nc1 | -0.168 | 0.931 | 0.541 | 0.466 (inactive) | -0.0779 | -0.0639 | -0.0541 | 0.44 | 0.272 | 1.13 | -1.22 | 0.344 | 0.129 | -2.49 | -0.231 | -0.0792 | -0.341 | 0.0265 | 1.26 | 0.413
C#CCN1C(C(=O)OCC)OC[C@H]1c1ccccc1 (stereo not given in full) | 0.312 | 0.461 | -0.502 | -0.577 (inactive) | 0.388 | -0.0229 | 0.421 | 0.901 | 0.428 | -0.352 | 1.35 | -0.354 | 0.677 | -0.128 | -0.605 | -0.175 | -0.167 | -0.21 | 1.49 | 0.327
COC(=O)C(CC#Cc1ccc2c(c1)[C@]1(C(=O)N2)[C@H](c2ccccc2OCCO)N2[C@H](c3ccccc3)[C@H](c3ccccc3)OC(=O)[C@H]2[C@@H]1C(=O)N1CCCCCCC1)C(=O)OC | 2.12 | 3.07 | 1.7 | -1.09 (inactive) | 1.55 | 1.47 | 1.91 | 1.77 | 2.52 | 1.79 | 1.48 | -1.95 | 1.73 | 3.07 | 1.76 | 1.46 | 2.72 | 3.54 | 5.82 | 3.89
COCCOC(=O)N1C(=O)[C@@]2(c3cc(C#CCNC(N)=O)ccc31)[C@H](c1ccccc1OCCO)N1[C@H](c3ccccc3)[C@H](c3ccccc3)OC(=O)[C@H]1[C@@H]2C(=O)Nc1nc2ccccc2s1 | 0.852 | 0.868 | 1.13 | -0.349 (inactive) | 0.141 | 0.218 | 0.135 | 0.572 | 0.505 | 0.887 | 0.872 | 0.048 | 0.163 | 1.58 | 1.14 | -0.0758 | 0.284 | 0.561 | 0.745 | 2.51
COCCCN1C(=O)[C@@]2(Cc3ccccc31)c1ccccc1C(=O)N(Cc1ccccc1Cl)[C@H]2c1ccc(CO)cc1 | -0.482 | 0.337 | 0.775 | -0.471 (inactive) | -0.129 | -0.542 | -0.406 | -0.397 | -0.685 | 1.04 | -0.199 | -0.326 | -0.222 | -0.217 | -0.12 | 0.0044 | -0.0066 | 0.206 | 0.167 | -0.342
C=C(COC)/C(=C/C[C@H](OC(C)=O)c1cccc(OCCO)c1)c1cc(C(=O)OC)ccc1OC | 0.84 | 0.0919 | -0.143 | -4.8 (inactive) | 1.21 | 0.656 | 0.0086 | 1.33 | 1.47 | 0.981 | -0.109 | -4.08 | 0.38 | -0.547 | -0.377 | -0.0556 | -0.0146 | -0.201 | 0.188 | -0.284
COc1ccc([Si](C)(C)[C@@H]2[C@@H](CC(=O)N3CCC[C@H]3CO)O[C@]3(C(=O)N(Cc4ccc(N5CCC5=O)cc4)c4ccccc43)[C@H]2C)cc1 | 1.22 | 0.123 | 0.0655 | -0.473 (inactive) | 0.61 | 0.398 | 0.35 | 0.489 | 0.33 | 0.194 | 0.196 | -1.96 | 0.499 | 0.593 | 0.343 | -0.124 | 0.257 | 0.241 | 0.303 | 0.428
COCCOC(=O)N1C(=O)[C@@]2(c3cc(C#CCNC(N)=O)ccc31)[C@H](C(=O)NC[C@H](O)c1ccccc1)[C@H]1C(=O)O[C@H](c3ccccc3)[C@H](c3ccccc3)N1[C@@H]2c1ccc(O)cc1 | 1.54 | 0.347 | 0.925 | 0.012 (inactive) | 0.477 | 0.0604 | -0.0057 | 0.683 | -0.347 | 0.7 | 0.515 | -0.249 | 0.0741 | 1.01 | 0.571 | -0.0203 | -0.152 | -0.122 | 0.138 | 1.04
O=C(NCC(F)(F)F)[C@@H]1c2ccccc2C(=O)N(C2Cc3ccccc3C2)[C@H]1c1ccc(CO)cc1 | 0.23 | 0.621 | 0.715 | -0.658 (inactive) | -0.691 | -0.605 | -0.621 | -0.584 | -0.808 | 1.03 | -1.07 | -0.561 | -1.21 | 0.342 | 1.14 | -0.129 | 0.267 | 0.109 | 0.179 | -1.22
COc1ccc([Si](C)(C)[C@H]2[C@H](CCO)O[C@@]3(C(=O)N(Cc4ccc(N5C(=O)c6cccc7cccc5c67)cc4)c4ccccc43)[C@@H]2C)cc1 | 0.706 | 0.147 | 0.742 | -2.46 (inactive) | -0.0426 | -0.603 | -0.482 | -0.959 | -0.397 | 0.48 | 0.0848 | -4.78 | -0.385 | 1.57 | 1.28 | -0.129 | -0.138 | 0.467 | 0.18 | 1.05
